Screening data: PubChem BioAssay, several laboratories
Sampled rows, rich in hits. Any-hit rate of the full collection: about 2.1%.
CHT PAM: human CHT allosteric activation; CHT-expressing cells, membrane potential dye, choline EC20; stronger effect = higher value; LV-AA mutant CHT in HEK293 cells; B-score at 10 µM; AID 488977; Q9GZV3; actives 0.49% (n = 310,000);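 active means initial fluorescence not abnormally high and integrated response B-score, plate-corrected, over 3 SD above library mean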
CHT block: human CHT choline transport inhibition; Q9GZV3; B-score at 10 µM; actives 0.86% (n = 310,000); CHT-expressing cells, membrane potential dye, choline response; stronger effect = lower value;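 active means B-score over 3 SD under the library average, and starting fluorescence ratio not unusually high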;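 further: choline stimulus applied at its EC90 after an EC20 pre-addition; B-score computed on integrated fluorescence ratio after choline addition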
PGE2 EP2 inh: EP2 receptor (human) inhibition; P43116; C6 glioma cells expressing human EP2, cAMP TR-FRET; cells stimulated with saturating PGE2; inhibition, % at 25 µM; actives 0.52% (n = 260,000); AID 1422;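 active means percent inhibition above 40 after rounding to a whole number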;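 further: rat C6 glioma host cells with rolipram phosphodiesterase inhibitor present; the protocol text gives 20 µM as final concentration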
Target sequence (P43116 whole entry, looked up): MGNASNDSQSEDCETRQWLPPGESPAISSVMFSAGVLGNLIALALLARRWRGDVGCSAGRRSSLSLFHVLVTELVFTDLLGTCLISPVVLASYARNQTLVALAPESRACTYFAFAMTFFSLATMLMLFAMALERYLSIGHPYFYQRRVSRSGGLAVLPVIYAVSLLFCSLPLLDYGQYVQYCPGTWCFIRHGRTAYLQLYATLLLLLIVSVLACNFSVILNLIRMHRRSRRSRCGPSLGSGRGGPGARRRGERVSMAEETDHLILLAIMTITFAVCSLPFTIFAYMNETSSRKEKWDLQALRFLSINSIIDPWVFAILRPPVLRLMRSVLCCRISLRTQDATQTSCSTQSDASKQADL
EP2 mod: modulates human prostaglandin E2 receptor EP2 signaling. EP2-expressing cells, cAMP HTRF FRET, PGE2 co-stimulation. induction, % at 25 µM. actives 0.83% (n = 260,000). P43116;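 active means compounds whose cAMP rise, as percent of the full-agonist control response, exceeds 60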;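 further: rat C6 glioma line stably carrying human EP2 under a CMV promoter; the protocol text gives 20 µM as final concentration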
CHT act confirm: human CHT activation, confirmatory screen. shares compounds with CHT PAM. CHT-expressing cells, membrane potential dye fluorescence (FDSS); % of choline EC20–EC90 response window; HEK293 expressing CHT LV-AA mutant; choline added at its EC20. activation, % at 10 µM. actives 91% (n = 2,500). AID 504833;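 active means primary screen active, with duplicate mean activation above negative control mean plus 3 SD, cut at about 11% in these data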
HEK293 MP dye: activity in parental HEK293 cells lacking CHT. shares compounds with CHT PAM. membrane potential dye fluorescence (FDSS); measured after EC20 choline addition. ratio readout change at 10 µM, hits read low. actives 62% (n = 2,500). AID 623908;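 active means duplicate-averaged ratio beyond 3 SD from buffer wells, up or down, though filed actives are nearly all decreases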
Large screens that a line does not name were inactive (follow-up assays come after a bar, where shown).

Cc1ccc(S(=O)(=O)N2CCN(c3ccccc3)CC2)cc1	none (no result: PGE2 EP2 inh, EP2 mod)
Cc1nc2ccccc2c2c1CC(C)S2 (stereo unspecified)	none | CHT act confirm 42 | HEK293 MP dye -53
CCN1CCN(c2nc3ccccn3c(=O)c2C=O)CC1	none (no result: PGE2 EP2 inh, EP2 mod) | CHT act confirm 57 | HEK293 MP dye -51
Cc1ccc(S(=O)(=O)/C(C#N)=C/c2c(N3CCN(C)CC3)nc3c(C)cccn3c2=O)cc1	CHT PAM 7.4 | CHT act confirm 50 | HEK293 MP dye -46
c1ccc(CNC2=NCCC2)nc1	none
COCC(=O)N(C)c1nnc(-c2cnccn2)s1	none
COc1ccc(-c2nc(CN3CCC(C(=O)NC4CCN(Cc5ccccc5)CC4)CC3)c(C)o2)cc1OC	CHT PAM 7.55 (no result: PGE2 EP2 inh, EP2 mod) | CHT act confirm 59.7 | HEK293 MP dye -50.7
CC1CN(C)CCC1CCc1ccc(NC(=O)C2CCN(S(C)(=O)=O)CC2)cc1 (stereo unspecified)	none (no result: CHT PAM, CHT block, PGE2 EP2 inh)
CCOc1ccc(C(NC(=O)c2cccnc2)c2ccc3cccnc3c2O)cc1 (stereo unspecified)	none (no result: CHT PAM, CHT block)
COc1cc(/C=C2/C(=O)NN(c3ccc(Cl)cc3)C2=O)cc(Br)c1O	none (no result: PGE2 EP2 inh, EP2 mod)
CCn1c(COc2ccccc2)nnc1SCC(=O)Nc1ccc(Br)cc1	none (no result: CHT PAM, CHT block)
C=CCNC(=O)c1ccc2c3n(nc2c1)-c1ccc(Cl)cc1CO3	CHT PAM 6.46 (no result: EP2 mod) | CHT act confirm 15.4 | HEK293 MP dye -20.4
C=CCSc1nc2c(N)ncnc2n1[C@H]1O[C@H](CO)[C@@H](O)[C@@H]1O	none (no result: CHT PAM, CHT block)
CCCCn1c(=N)n(CCOc2ccc(C)cc2)c2ccccc21	CHT PAM 9.71 | CHT act confirm 25.0 | HEK293 MP dye inactive
Cc1ccc(CS(=O)Cc2ccc(C(=O)NCc3ccc4c(c3)OCO4)o2)cc1 (stereo unspecified)	none (no result: PGE2 EP2 inh, EP2 mod)
O=C(c1ccno1)N1CCCC(c2ncncc2-c2ccncc2)C1 (stereo unspecified)	none (no result: CHT PAM, CHT block, PGE2 EP2 inh)
CCOC(=O)c1c(NC(C)=O)sc2c1CCN(Cc1ccccc1)C2	CHT PAM 6.37 (no result: PGE2 EP2 inh, EP2 mod) | CHT act confirm 40.3 | HEK293 MP dye -60.1
COc1ccc([N+](=O)[O-])cc1C(=O)NC1CCN(Cc2ccccc2)CC1	CHT PAM 6.87 (no result: PGE2 EP2 inh, EP2 mod) | CHT act confirm 45.6 | HEK293 MP dye -42.6
CN1CCN(c2ccccc2NC(=O)c2cccc([N+](=O)[O-])c2)CC1	none | CHT act confirm 52.3 | HEK293 MP dye -43.7
COCCCN1C(=O)C(O)=C(C(=O)c2cccs2)C1c1ccc(OC)cc1 (stereo unspecified)	none (no result: CHT PAM, CHT block)
COc1ccc(F)c(CN(CCCn2ccnc2)Cc2ccccc2F)c1	none (no result: CHT PAM, CHT block)
Cc1ccc(-c2nnc(CCC(=O)N(C)Cc3nccs3)o2)s1	none
COc1ccc2[nH]c(C)cc(=O)c2c1	none
COCCn1nnnc1C(c1cc2ccc(OC)cc2[nH]c1=O)N1CCN(Cc2ccccc2)CC1 (stereo unspecified)	none (no result: CHT PAM, CHT block)
COc1ccc(C(N)c2nccc3cc(OC)c(OC)cc23)cc1OC (stereo unspecified)	CHT PAM 7.3 (no result: PGE2 EP2 inh, EP2 mod) | CHT act confirm 53 | HEK293 MP dye -41
CCCCN(CCCC)CC(O)CN(c1cc([N+](=O)[O-])ccc1OC)S(=O)(=O)c1ccccc1 (stereo unspecified)	CHT PAM 11 | CHT act confirm 53 | HEK293 MP dye -45
Cc1ccc2nc(N3CCN(C)CC3)c(C=O)c(=O)n2c1	none (no result: PGE2 EP2 inh, EP2 mod) | CHT act confirm 74 | HEK293 MP dye -51
COc1cccc(CNCc2ccc(OC)cc2OC)c1	none (no result: PGE2 EP2 inh, EP2 mod)
COc1ccc([C@@H]2CCN(C(=O)Cc3c(F)cccc3Cl)C[C@H]2O)cc1	none (no result: CHT PAM, CHT block)
CC1(C)CC(=O)C(/C=N/c2nc3c(s2)C(=O)CC(C)(C)C3)=C(O)C1	none (no result: CHT PAM, CHT block)
O=C(NC1CCCCC1)C(c1ccc(F)cc1)N(C(=O)c1cccs1)c1ccc2c(c1)OCO2 (stereo unspecified)	none
CCOC(=O)C1CCN(c2cc(C)nc3ccc(OC)cc23)CC1	CHT PAM 7.8 | CHT act confirm 42 | HEK293 MP dye -72
COCCN1C(=O)C(=O)/C(=C(\O)c2cc(C)ccc2C)C1c1ccc(O)c(OC)c1 (stereo unspecified)	none (no result: CHT PAM, CHT block)
Cc1cc(C)nc(NC(=O)C(c2ccccc2)c2ccccc2)c1	CHT PAM 6.9 | CHT act confirm 40 | HEK293 MP dye -35
COc1cccc(C2C3=C(CCCC3=O)N(C)C3=C2C(=O)CCC3)c1	none (no result: CHT PAM, CHT block)
CCc1cccc(C)c1N(C(=O)Cn1nnc2ccccc21)C(C)COC (stereo unspecified)	none (no result: CHT PAM, CHT block)
Cc1ccc(OCC(O)Cn2c(=N)n(CCN3CCCCC3)c3ccccc32)cc1 (stereo unspecified)	CHT PAM 9.58 | CHT act confirm 19.5 | HEK293 MP dye inactive
c1ccc(-c2csc(Nc3cccnc3)n2)nc1	none | CHT act confirm 50 | HEK293 MP dye -55
O=C(O)CCc1nn2cnc3sc4c(c3c2nc1=O)CCCC4	none | CHT act confirm 54.3 | HEK293 MP dye -42.6
Cc1nc(NC2=NCN(CCCN3CCOCC3)CN2)nc2c(C)cccc12	none (no result: PGE2 EP2 inh) | CHT act confirm 48 | HEK293 MP dye -56
CCCCN(C)CCNS(=O)(=O)c1ccc2c(c1)n(C)c(=O)c(=O)n2C	CHT PAM 17 | CHT act confirm 76 | HEK293 MP dye -84
O=C(Nc1nnc(C(F)(F)F)s1)c1ccc(Cl)cc1Cl	none (no result: CHT PAM, CHT block)
COc1ccc(NC(=O)c2ccc3c(c2)C(=O)N(Cc2cccnc2)C3=O)cc1	none
Cc1ccc(C)c(N2CCN(Cc3nnnn3CC3CCCO3)CC2)c1 (stereo unspecified)	none (no result: CHT PAM, CHT block)
Cc1cc[n+]2c3c(cccc13)CCC2	CHT PAM 10.9 | CHT act confirm 88.6 | HEK293 MP dye -85.4
COC(=O)Nc1cc(C)nc2ccccc12	CHT PAM 6.8 | CHT act confirm 35 | HEK293 MP dye -45
Cc1nn(S(=O)(=O)c2ccccc2)c(C)c1Sc1ccc([N+](=O)[O-])cc1	CHT PAM 8.01 | CHT act confirm 29.0 | HEK293 MP dye inactive
c1ccc2c(N3CCOCC3)nc(-c3ccncc3)nc2c1	CHT PAM 7.1 | CHT act confirm 83 | HEK293 MP dye -57
COc1ccc(CC(=O)N2CCC(c3ccnc4nc(C(F)(F)F)nn34)CC2)cc1OC	none (no result: CHT PAM, CHT block, PGE2 EP2 inh)
c1ccc(CN2CCN(CCN3CCn4c3nc3ccccc34)CC2)cc1	none | CHT act confirm 27.0 | HEK293 MP dye inactive
CN(C)C1=NC[C@H](Cc2ccccc2)N1CCC1CCCC1	none (no result: PGE2 EP2 inh, EP2 mod) | CHT act confirm 27.0 | HEK293 MP dye inactive
COC(=O)c1c(NC(=O)C(C)(C)C)sc2c1CCN(Cc1ccccc1)C2	none (no result: PGE2 EP2 inh, EP2 mod)
COc1ccc2nc3cc(Cl)ccc3c(C#N)c2c1	none
O=C(N/C(=C\c1ccc2c(c1)OCO2)C(=O)N1CCCCCC1)c1ccco1	none (no result: CHT PAM, CHT block)
COc1ccc2nc(C)cc(N3CCC(C(N)=O)CC3)c2c1	CHT PAM 7.2 | CHT act confirm 61 | HEK293 MP dye -76
Cn1c(=S)[nH]c2sc3c(c2c1=O)CCc1ccccc1-3	none (no result: CHT PAM, CHT block)
CC(=O)c1ccc(N(C(=O)Cc2cccs2)C(C(=O)NC2CCCC2)c2cccs2)cc1 (stereo unspecified)	none (no result: CHT PAM, CHT block)
COc1ccc(CCCC(=O)NCCc2ccccc2)cc1	none (no result: PGE2 EP2 inh, EP2 mod)
